ELG1 genotox = qHTS screen for small molecules that induce genotoxicity in human embryonic kidney (HEK293T) cells expressing luciferase-tagged ELG1 | HEK293T ELG1-luciferase reporter, luminescence, 16 h | Potency, µM (top dose mostly 46 µM), actives largely listed as activators | hit rate 1.3% among 330,000 | AID 504466, 2011; further: nearly all actives have a fitted effect of over 60% in size
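HEK293T cells expressing luciferase-tagged ELG1 were treated with compound or DMSO for 16 hr at 37°C. Luciferase activity was then read after 30 min with ONE-Glo at room temperature; rising signal flags genetic stress.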
SMN2 splice up = qHTS Assay for Enhancers of SMN2 Splice Variant Expression | HEK293 SMN2-luciferase splicing reporter, luminescence, 30-36 h | Potency, µM (highest dose often 46.1 µM), hits mostly activators | hit rate 2.8% among 210,000; further: nearly all actives have a fitted effect of over 55% in size
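HEK293 cells carry an SMN2 […]–luciferase reporter in which exon 7 inclusion puts luciferase in frame. Cells were plated 10-12 h before compound addition, then incubated 30-36 h at 37C. ONE-Glo luminescence was read; sodium butyrate at 4.5 mM final served as control.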
NPC1 prom act = qHTS Assay for NPC1 Promoter Activators. hit rate 2.4% among 320,000. AID 485313, 2010. Huh7 NPC1 promoter luciferase reporter, 24 h. Potency, µM (doses to about 9.22 µM), hits mostly activators; further: nearly all actives have a fitted effect of over 60% in size
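Readout is luciferase luminescence, reflecting NPC1 promoter activation in stably transfected Huh7 cells after 24 h compound exposure at 37 °C in reduced-serum medium with 10% FBS.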
FLuc modulator = qHTS profiling assay for firefly luciferase inhibitor/activator using purifed enzyme and Km concentrations of substrates (counterscreen for miR-21 project) | purified FLuc, Km substrates, luminescence inhibition | AID 588342, 2011 | hit rate 6.9% among 360,000 | Potency, µM (titrated, usually from 57.5 µM), actives largely listed as inhibitors | Luciferin 4-monooxygenase (Photinus pyralis), P08659; further: nearly all actives have a fitted effect of over 55% in size
Target sequence (P08659 whole entry, looked up): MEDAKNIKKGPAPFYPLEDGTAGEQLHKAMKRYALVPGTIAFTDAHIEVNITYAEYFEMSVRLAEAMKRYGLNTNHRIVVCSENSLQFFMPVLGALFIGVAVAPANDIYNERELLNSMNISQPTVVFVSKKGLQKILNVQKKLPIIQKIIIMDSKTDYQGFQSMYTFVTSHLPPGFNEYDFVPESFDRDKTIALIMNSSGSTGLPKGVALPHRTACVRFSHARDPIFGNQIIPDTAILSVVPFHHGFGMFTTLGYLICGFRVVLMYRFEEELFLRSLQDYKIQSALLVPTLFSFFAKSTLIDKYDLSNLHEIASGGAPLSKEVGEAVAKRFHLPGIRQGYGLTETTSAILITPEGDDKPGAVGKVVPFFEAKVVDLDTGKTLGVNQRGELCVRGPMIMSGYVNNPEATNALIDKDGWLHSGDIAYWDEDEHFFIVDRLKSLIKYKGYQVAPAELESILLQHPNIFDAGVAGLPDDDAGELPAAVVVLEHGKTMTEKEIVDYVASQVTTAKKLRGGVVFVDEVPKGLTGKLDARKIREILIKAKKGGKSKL
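Purified P. pyralis luciferase, 10 nM final, with Km-level 10 uM D-luciferin and 10 uM ATP in 50 mM Tris acetate pH 7.5, 10 mM Mg acetate, 0.01% Tween-20, 0.05% BSA; 6-point qHTS titration about 60 µM downward; luminescence read.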
Rab9 promoter act = qHTS Assay for Rab9 Promoter Activators; hit rate 2.8% among 320,000; AID 485297, 2010; Huh7 Rab9 promoter-luciferase reporter, luminescence, 24 h; Potency, µM (top dose mostly 9.22 µM), most hits filed as activators; further: nearly all actives have a fitted effect of over 60% in size
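Steps: seed 1500 Huh7 Rab9-luc cells per well, rest 2 h at 37 °C; add compound in DMSO; incubate 24 h; add luciferase reagent, 10 min ambient; read luminescence.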
ELG1 DNA repair = qHTS screen for small molecules that inhibit ELG1-dependent DNA repair in human embryonic kidney (HEK293T) cells expressing luciferase-tagged ELG1 | HEK293T ELG1-luciferase reporter, luminescence, 16 h; DNA damage induced by 5-fluorouridine | Potency, µM (highest dose often 46.1 µM), usual class: inhibitors | hit rate 2.3% among 330,000 | AID 504467, 2011; further: nearly all actives have a fitted effect of over 55% in size
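Overnight (16 hr) co-exposure of 2,000 cells/well to 5-fluorouridine and compound at 37 °C preceded detection. Luciferase was quantified via ONE-Glo luminescence; loss of signal denotes inhibition.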
A number is an active result. Rows were chosen to be rich in hits. Some 9.3% of all compounds tested hit in one or more screens of this group. The call rests on the fitted dose curve; in most records, active means well fitted curve in the direction sought with a large enough effect; inconclusive means small, poorly fitted or top-dose-only effect, or another doubt; inactive means no such curve, though single readings can be large; an effect the other way counts as inactive or inconclusive.

How did CCc1ccccc1NC(=O)CNCC(=O)Nc1ccccc1CC do in these assays?
ELG1 genotox: inactive; NPC1 prom act: inactive; FLuc modulator: inactive; Rab9 promoter act: inactive; ELG1 DNA repair: inactive

Results for O=C(Nc1nnc(-c2ccc(F)cc2)o1)c1ccc(S(=O)(=O)N2CCOCC2)cc1 ?
ELG1 genotox: inactive; NPC1 prom act: inactive; FLuc modulator: inactive; Rab9 promoter act: inactive; ELG1 DNA repair: 7.3µM

What do the screens show for `N/C(=N\OC(=O)c1csnn1)c1ccc(C(F)(F)F)cc1`?
ELG1 genotox: inactive; NPC1 prom act: inconclusive; FLuc modulator: 19µM; Rab9 promoter act: inconclusive; ELG1 DNA repair: inconclusive

Results for CC(=O)Nc1ccc(S(=O)(=O)N2CCC(n3c(C(F)(F)F)nc4cccnc43)CC2)cc1 ?
FLuc modulator: inactive

Results for O=C(O)c1cc(-c2c[nH]c3ccccc23)nc2ccc3ccccc3c12 ?
ELG1 genotox: inactive; SMN2 splice up: inactive; NPC1 prom act: inactive; FLuc modulator: 1.2µM; Rab9 promoter act: inactive; ELG1 DNA repair: inconclusive

How did CCOc1ccc2cc(S(=O)(=O)N3CCOCC3)ccc2c1 do in these assays?
ELG1 genotox: inactive; SMN2 splice up: inactive; NPC1 prom act: inactive; FLuc modulator: inactive; Rab9 promoter act: inactive; ELG1 DNA repair: inactive

How did COc1ccc(NC(=O)Nc2ccc(N3CCOCC3)c3nonc23)c(OC)c1 do in these assays?
ELG1 genotox: inactive; SMN2 splice up: inactive; NPC1 prom act: inactive; FLuc modulator: inactive; Rab9 promoter act: inactive; ELG1 DNA repair: inactive

How did CCN1C(=O)/C(=C/c2ccc(N3CCCC3)cc2)NC1=S do in these assays?
ELG1 genotox: inactive; SMN2 splice up: inactive; NPC1 prom act: inactive; FLuc modulator: 19µM; Rab9 promoter act: inactive; ELG1 DNA repair: inconclusive

How did O=C(Nc1ccccc1)c1cc2n(n1)C(C(F)(F)F)CC(C1CC1)N2 (stereo unspecified) do in these assays?
ELG1 genotox: inconclusive; NPC1 prom act: 2.82µM; FLuc modulator: inactive; Rab9 promoter act: 1.78µM; ELG1 DNA repair: inconclusive

Results for CCOC(=O)c1c(C)[nH]c(C)c1S(=O)(=O)N1CCCC(C(=O)NCc2ccc(Cl)cc2)C1 (stereo unspecified) ?
FLuc modulator: inactive

How did C[C@@H](C(=O)Nc1ccc2c(c1)OCCO2)n1c(=O)[nH]c2ccccc2c1=O do in these assays?
ELG1 genotox: inconclusive; NPC1 prom act: inactive; FLuc modulator: 15µM; Rab9 promoter act: inactive; ELG1 DNA repair: inconclusive

How did CC(=O)N[C@@H](CSC/C=C(\C)CC/C=C(\C)CC/C=C(\C)CCC=C(C)C)C(=O)O do in these assays?
SMN2 splice up: inactive

What do the screens show for `O=C(Nc1ccc(Br)cc1)c1ccccc1Br`?
ELG1 genotox: inconclusive; NPC1 prom act: 1.41µM; FLuc modulator: 10.7µM; Rab9 promoter act: 3.16µM; ELG1 DNA repair: inconclusive

Results for COc1cccc(-n2c(SCC(=O)NCCC3=CCCCC3)nc3n[nH]c(C)c3c2=N)c1 ?
ELG1 genotox: inactive; SMN2 splice up: inactive; NPC1 prom act: inactive; FLuc modulator: inactive; Rab9 promoter act: inactive; ELG1 DNA repair: 16.4µM

What do the screens show for `COc1ccc(/C=C/C(=O)Nc2cccc(S(=O)(=O)NC3=NCCCCC3)c2)cc1`?
ELG1 genotox: inactive; NPC1 prom act: inconclusive; FLuc modulator: 0.67µM; Rab9 promoter act: inactive; ELG1 DNA repair: inconclusive

Results for CC(C)(C)SCCNC(=O)c1ccc(Cl)c([N+](=O)[O-])c1 ?
ELG1 genotox: inactive; SMN2 splice up: inactive; NPC1 prom act: inactive; FLuc modulator: inactive; Rab9 promoter act: inactive; ELG1 DNA repair: inconclusive

What do the screens show for `Cc1ccc(C2C(C#N)=C(N)Oc3cc(N)ccc32)cc1` (stereo unspecified)?
ELG1 genotox: inactive; NPC1 prom act: inactive; FLuc modulator: inactive; Rab9 promoter act: inactive; ELG1 DNA repair: inactive

What do the screens show for `CC(C)CC1CC(C)(c2csc(NNC(=O)c3ccccc3)n2)OC1=O` (stereo unspecified)?
ELG1 genotox: inactive; SMN2 splice up: inactive; NPC1 prom act: inactive; FLuc modulator: inactive; Rab9 promoter act: inactive; ELG1 DNA repair: inconclusive

What do the screens show for `O=C1C2C3C=CC(C4CC34)C2C(=O)N1c1ccc2c(c1)OCO2` (stereo unspecified)?
ELG1 genotox: inactive; SMN2 splice up: inactive; NPC1 prom act: inactive; FLuc modulator: 21µM; Rab9 promoter act: inactive; ELG1 DNA repair: inactive

How did C/C=C/Cn1cccc(C(=O)Nc2ccc(OC)cc2)c1=O do in these assays?
ELG1 genotox: inactive; SMN2 splice up: inactive; NPC1 prom act: inconclusive; FLuc modulator: 24µM; Rab9 promoter act: inconclusive; ELG1 DNA repair: inactive

How did CN(CC(=O)Nc1cccc(F)c1)C(=O)c1cc(-c2ccco2)nc2ccccc12 do in these assays?
ELG1 genotox: inactive; NPC1 prom act: inactive; FLuc modulator: inconclusive; Rab9 promoter act: inactive; ELG1 DNA repair: inconclusive

How did OC1c2ccccc2-c2nc3ccccc3cc21 (stereo unspecified) do in these assays?
SMN2 splice up: 14µM

Results for CN(C)C(CNC(=O)CNC(=O)c1ccc(Br)cc1)c1ccccc1 (stereo unspecified) ?
ELG1 genotox: inactive; SMN2 splice up: inactive; NPC1 prom act: inactive; FLuc modulator: inactive; Rab9 promoter act: inactive; ELG1 DNA repair: inactive

What do the screens show for `CCOc1ccc(NC(=O)Nc2cccs2)cc1`?
ELG1 genotox: 4.6µM; SMN2 splice up: 11µM; NPC1 prom act: 0.89µM; FLuc modulator: 1.5µM; Rab9 promoter act: 1.4µM; ELG1 DNA repair: inconclusive

What do the screens show for `COc1cc(NC(=O)C(Cc2ccccc2)NS(=O)(=O)c2cccs2)cc(OC)c1` (stereo unspecified)?
FLuc modulator: inactive

Results for COc1ccc(/C=C/C(=O)NCCCN2CCCC2)cc1 ?
ELG1 genotox: inactive; NPC1 prom act: inactive; FLuc modulator: inactive; Rab9 promoter act: inactive; ELG1 DNA repair: inactive

What do the screens show for `CCCc1cc(C(=O)NCc2ccccc2)no1`?
ELG1 genotox: 23µM; SMN2 splice up: inconclusive; NPC1 prom act: inactive; FLuc modulator: inconclusive; Rab9 promoter act: inactive; ELG1 DNA repair: inconclusive

How did CCN1CCc2c(C#N)c(N3CCCCC3)nc(NCc3ccccc3)c2C1 do in these assays?
SMN2 splice up: inactive; FLuc modulator: inactive

What do the screens show for `O=C(c1cc(Cl)cc(Cl)c1)N1CCN(c2cc(C(F)(F)F)nc3ccccc23)CC1`?
ELG1 genotox: inactive; NPC1 prom act: inactive; FLuc modulator: inactive; Rab9 promoter act: inactive; ELG1 DNA repair: 20.6µM
